# In PubChem BioAssay (NCATS):
# Results filed as inconclusive are left out. Activity calls are given as the source filed them. Calls come from the whole dose curve; as a rule, active = well fitted inhibition curve with a large enough effect; inconclusive = small, poorly fitted or top-dose-only effect; inactive = flat fitted curve, though single readings scatter.
# Test system: MCC-26
# Experiment: qHTS assay to identify novel small-molecules to repurpose for Merkel cell carcinoma treatment (AID 1296009); note: nearly all actives have a fitted effect of over 60% in size
# Details: MCC and control cell lines, CellTiter-Glo viability, 72 h; series mostly up to 46 µM; activity change, negative = cytotoxicity: at the top concentration
# Excerpt: MCC is a rare and aggressive neuroendocrine skin cancer with limited treatment options. Approximately 80% of MCCs have the Merkel cell polyomavirus (MCPyV) DNA integrated into the host genome (virus-positive: VP-MCC) and viral oncogenes drive oncogenesis. The remaining MCCs are virus-negative (VN-MCC) and are caused by UV mutagenesis. To identify novel treatments for VP-MCC and/or VN-MCC we screened three VP-MCC cell lines (WAGA, MKL-1, MKL-2), three VN-MCC cell lines (MCC-13, MCC-26, UISO), and four immortalized, non-transformed control cell lines (HaCaT, HEK293T, CRL7250, NIH-3T3) against ~2,400 compounds in the NCGC Pharmaceutical Collection (NPC) and ~1,900 compounds in the Mechanism Interrogation PlatE (MiPE). Using cell viability as a readout (CellTiter-Glo assay) we found both overlapping and distinct drugs that can be repurposed for the treatment of VP-MCC and VN-MCC.
# A high-throughput screen was conducted in 1536-well white flat bottom plates (Corning) on a Kalypsys robotic system. Cell lines WAGA, MKL-1, MKL-2, MCC-13, MCC-26, UISO, HaCaT, HEK293T, CRL7250, and NIH-3T3 were screened against 2 small molecule annotated drug libraries NPC and MIPE in dose response (8 and 11 pt. respectively) measuring cell viability after 72 hours of incubation. […] A 1,536 pintool (Kalypsys) was used to transfer 23 nL of compound in DMSO to the 1,536-well assay plates. After 72 hr incubation at 37 degree celsius, 2.5 uL of CellTiter-Glo (Promega) was dispensed into each well using a BiorapTR. Plates were incubated at room temperature for 10 min, transferred to a ViewLux (PerkinElmer) and the luminescence was recorded using an exposure time of 2 seconds. Relative luminescence units (RLUs) were normalized to in-plate controls (no cells as a positive (cytotoxicity) control, DMSO as negative control) and the normalized data was processed using NCATS in-house software.
# % is set by controls: 0 for no effect and ±100 for the full control effect; potency is the fitted concentration of half-maximal effect.
Compound,"activity change, negative = cytotoxicity",Potency
c1ccc2sc(SSc3nc4ccccc4s3)nc2c1,5.49% [at 16.1 µM] (inactive),
CCC1C(=O)OCC1Cc1cncn1C (stereo not given),1.34% (inactive),
CC(=O)SCC(CC(=O)c1ccc(C)cc1)C(=O)O (stereo not given),3.95% (inactive),
CCCCCCCCCCCCCCCC(=O)OC(C)C,16.9% (inactive),
CCCCCCCC/C=C/C(=O)O,-0.82% (inactive),
C#CC1(O)CC[C@H]2[C@@H]3CCC4=CCCC[C@@H]4[C@H]3CC[C@@]21C (stereo not given in full),-7.11% (inactive),
CC(=O)c1ccc(OCC(=O)N2CCCCC2)cc1,12.2% (inactive),
c1ccc(CCNc2nc(-c3ccccc3)cs2)cc1,-9.23% (inactive),
CCCCCCCCCCCC(=O)[O][Sn]([CH2]CCC)([CH2]CCC)[O]C(=O)CCCCCCCCCCC,7.66% (inactive),
Cc1[nH]cnc1CN1CCc2c(c3ccccc3n2C)C1=O,8.82% (inactive),
O=C(OCc1ccccc1)c1ccccc1,6.94% (inactive),
CN(C)CCn1nnnc1SCC1=C(C(=O)O)N2C(=O)[C@@H](NC(=O)Cc3csc(N)n3)[C@H]2SC1,-0.307% (inactive),
Nc1cc(-c2ccncc2)c[nH]c1=O,7.34% (inactive),
Nc1ccc([N+](=O)[O-])cc1O,-4.21% [at 92.7 µM] (inactive),
O=C1CN(/N=C/c2ccc([N+](=O)[O-])o2)C(=O)N1,-4.33% (inactive),
CNC(=O)c1c(I)c(NC(=O)CCCCC(=O)Nc2c(I)c(C(=O)O)c(I)c(C(=O)NC)c2I)c(I)c(C(=O)O)c1I,-15.2% (inactive),
C[N+]1(C)[C@@H]2CC(OC(=O)[C@H](CO)c3ccccc3)C[C@H]1[C@@H]1O[C@@H]12 (stereo not given in full),10.5% (inactive),
C/C(=N\O)c1ccc(OCC(=O)N2CCCCC2)cc1,-14.1% (inactive),
CCCCCCOc1ccccc1C(N)=O,-13.4% (inactive),
Cc1ccc(O)c(-n2nc3ccccc3n2)c1,-3.36% (inactive),

Compound,"activity change, negative = cytotoxicity",Potency
COc1cccc2c1C(=O)c1c(O)c3c(c(O)c1C2=O)C[C@@](O)(C(=O)CO)C[C@@H]3O[C@H]1C[C@H](N)[C@H](O[C@@H]2CCCCO2)[C@H](C)O1,,7.5 µM (active)
CCCC(=O)OC[C@@H](OC(=O)CCC)[C@@H](OC(=O)CCC)[C@H](Cn1c2nc(=O)[nH]c(=O)c-2nc2cc(C)c(C)cc21)OC(=O)CCC,0.389% (inactive),
CCCCCCCCCCCCCCCCCC(=O)O,9.56% (inactive),
CCCCCCCCCCCCOCCO,9.62% (inactive),
Nc1ccc(O)c(C(=O)O)c1,12.9% (inactive),
COc1cc(NC(C)CCCN)c2ncccc2c1 (stereo not given),-12.3% (inactive),
O=C(O)/C=C\C(=O)O,-2.43% (inactive),
O=C(CCN1CCN(CCO)CC1)N1c2ccccc2Sc2ccc(C(F)(F)F)cc21,-0.133% (inactive),
Nc1c(CC(=O)O)cccc1C(=O)c1ccc(Br)cc1,4.12% (inactive),
O=C(O)c1ccccc1Nc1cccc(C(F)(F)F)c1,3.47% (inactive),
c1ccc2sc(SN3CCOCC3)nc2c1,0.525% (inactive),
O=C(Nc1ccc(C(=O)O)c(O)c1)c1ccccc1,0.248% (inactive),
COc1cc2c3cc1Oc1cc(ccc1O)C[C@@H]1c4c(cc(OC)c(O)c4Oc4ccc(cc4)C[C@@H]3N(C)CC2)CC[N+]1(C)C,-0.724% (inactive),
N=C(N)N,-1.1% (inactive),
Cc1nc2ccccc2n1Cc1ccc(Cl)cc1,-13.4% (inactive),
CC(C(=O)O)c1ccc2c(c1)[nH]c1ccc(Cl)cc12 (stereo not given),-7.93% (inactive),
O=C(O)Cc1ccc2c(c1)C(=O)c1ccccc1CO2,4.23% (inactive),
[O-][n+]1ccccc1SSc1cccc[n+]1[O-],,0.146 µM (active)
CCCCC1C(=O)N(c2ccccc2)N(c2ccc(O)cc2)C1=O (stereo not given),-17.4% (inactive),
Nc1ccc(C(=O)O)c(O)c1,13.9% (inactive),
